In PubChem BioAssay AID489008 (National Center for Advancing Translational Sciences (NCATS), 2010):
Results filed as inconclusive are left out. Active and inactive are the calls of the source. Calls come from the whole dose curve; as a rule, active = well fitted inhibition curve with a large enough effect; inconclusive = small, poorly fitted or top-dose-only effect; inactive = flat fitted curve, though single readings scatter.

target: Ferritin light chain (Equus caballus) (UniProt P02791); experiment: Confirmation Assay for Identification of Novel General Anesthetics; details: apoferritin 1-aminoanthracene fluorescence displacement; note: nearly all actives have a fitted effect of over 40% in size
How it was run: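 Horse apoferritin (10 uM) pre-loaded with 1-AMA (50% saturated, PBS) exposed to compounds 10 min at room temperature; loss of 1-AMA fluorescence (380/535 nm) scaled between free and bound ligand, curves fitted with Hill equation.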
Potency is the fitted concentration of half-maximal effect.

Chain of Ferritin light chain (Equus caballus) (P02791 2-175 limits assumed): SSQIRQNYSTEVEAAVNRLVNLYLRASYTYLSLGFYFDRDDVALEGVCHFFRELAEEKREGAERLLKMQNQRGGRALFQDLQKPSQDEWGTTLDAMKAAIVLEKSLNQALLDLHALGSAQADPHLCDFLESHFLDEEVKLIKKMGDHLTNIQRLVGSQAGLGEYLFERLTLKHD

Potency, active:
O=C(COc1ccccc1Cl)N1CCCCCCC1 15.8 µM
CC(=O)Nc1ncc(Cc2cc(Cl)ccc2Cl)s1 15.8 µM
Cc1c(Br)cc(C(=O)N2CCCCCC2)c(C)c1C 17.8 µM
COc1cc(C(=O)O[C@@H]2CC3CC[C@]2(C)C3(C)C)ccc1O 14.1 µM
O=C(NC1CCCCCCC1)c1cc(COc2ccc3ncccc3c2)on1 12.6 µM
O=C(NC1CCCCCC1)C(=S)NCc1ccccc1 11.2 µM
Cc1ccc(CCC(=O)Nc2cc(Cl)ccc2Cl)o1 7.94 µM
CCN(CC)c1cccc(OC2=NS(=O)(=O)c3ccccc32)c1 17.8 µM
Cc1ccc(CNc2ccc(CNc3ncn[nH]3)cc2)cc1 20 µM
c1cc2cn[nH]c2cc1NC1CCCCCC1 15.8 µM
Cc1ccccc1OCC(=O)N1CCCCCCC1 7.94 µM
O=S(N1CCc2ccccc21)C12CC3CC(CC(C3)C1)C2 (stereo not drawn) 12.6 µM
O=C1CCCCCCC1Sc1ccccc1[N+](=O)[O-] (stereo not drawn) 7.94 µM
Cc1ccc(NCc2ccccc2O)c(C)c1 12.6 µM
Nc1c(C(=O)NCc2ccccc2)nnn1Cc1cccc(Cl)c1 3.98 µM
CN(C)c1ccc(C(=S)N2CCCCCC2)cc1 25.1 µM
Clc1ccc(NCc2ccsc2)cc1 25.1 µM
CC1Cc2ccccc2N1C(=O)CSc1ccccc1 (stereo not drawn) 14.1 µM
CCCCCc1ccc(C2=NNC(=O)CC2)cc1 28.2 µM
Fc1ccccc1CNc1ccc(Cl)c(Cl)c1 10 µM
Fc1ccccc1CNc1cc(Cl)cc(Cl)c1 14.1 µM
O=C(CCC(=O)c1ccc(Cl)cc1)OCC(=O)c1ccccc1 17.8 µM
COc1ccc(CNC(=O)CN2N=C(c3ccc(Cl)cc3)CCC2=O)cc1 20.7 µM
Cc1ccc(-c2ccc(=O)n(CC(=O)NCc3ccco3)n2)cc1 11.2 µM
Nc1ccc(Nc2ccccc2)c(Cl)c1 12.6 µM
COc1cccc(CNc2ccc(C)c(Cl)c2)c1 11.2 µM
COc1ccc(NC(C)c2ccccc2)cc1 (stereo not drawn) 15.8 µM
O=c1cc(C23CC4CC(CC(C4)C2)C3)[nH][nH]1 12.6 µM
c1cnc(NC2CCCCCC2)nc1 15.8 µM
Cc1ccccc1CSCC(=O)N/N=C/c1cccs1 15.8 µM
O=C(CN1CCCC1)Nc1ccc(OCc2ccccc2)cc1 15.8 µM
O=C(CCNc1cccc(Cl)c1)c1cccs1 17.8 µM
Cc1ccccc1Oc1ccccc1N 15.8 µM
CCCC(C)NS(=O)(=O)c1ccc(OC)c(C)c1 (stereo not drawn) 20 µM
Cc1sc2ncn(CC(=O)NCc3ccco3)c(=O)c2c1-c1ccccc1 28.2 µM
Cc1csc(Nc2ccc(Cl)cc2)n1 31.6 µM
Fc1cnc(Cl)nc1NC1CCCCC1 12.6 µM
CC1CCCCC1NC(=O)COC(=O)c1ccc(N(C)C)cc1 (stereo not drawn) 11.2 µM
